This is an account of results in publication PMC4336329 (PLoS ONE, 2015).

Hit rate of the full screen: of about 310,000 compounds, about 14,000 (4.5%) showed an effect of 50% or more. Effects have a minus sign here. The full list was thinned out, with strong results kept by preference.
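Further: peak tail current of the secondary pulse compared with the same well before compound.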

The test deals with human ether-à-go-go-related gene (hERG) potassium channel (human, UniProt Q12809). In words: primary screen, population patch clamp on CHO cells stably expressing hERG; higher = less effect of the substance.
Chain of human ether-à-go-go-related gene (hERG) potassium channel (Q12809 whole entry, looked up): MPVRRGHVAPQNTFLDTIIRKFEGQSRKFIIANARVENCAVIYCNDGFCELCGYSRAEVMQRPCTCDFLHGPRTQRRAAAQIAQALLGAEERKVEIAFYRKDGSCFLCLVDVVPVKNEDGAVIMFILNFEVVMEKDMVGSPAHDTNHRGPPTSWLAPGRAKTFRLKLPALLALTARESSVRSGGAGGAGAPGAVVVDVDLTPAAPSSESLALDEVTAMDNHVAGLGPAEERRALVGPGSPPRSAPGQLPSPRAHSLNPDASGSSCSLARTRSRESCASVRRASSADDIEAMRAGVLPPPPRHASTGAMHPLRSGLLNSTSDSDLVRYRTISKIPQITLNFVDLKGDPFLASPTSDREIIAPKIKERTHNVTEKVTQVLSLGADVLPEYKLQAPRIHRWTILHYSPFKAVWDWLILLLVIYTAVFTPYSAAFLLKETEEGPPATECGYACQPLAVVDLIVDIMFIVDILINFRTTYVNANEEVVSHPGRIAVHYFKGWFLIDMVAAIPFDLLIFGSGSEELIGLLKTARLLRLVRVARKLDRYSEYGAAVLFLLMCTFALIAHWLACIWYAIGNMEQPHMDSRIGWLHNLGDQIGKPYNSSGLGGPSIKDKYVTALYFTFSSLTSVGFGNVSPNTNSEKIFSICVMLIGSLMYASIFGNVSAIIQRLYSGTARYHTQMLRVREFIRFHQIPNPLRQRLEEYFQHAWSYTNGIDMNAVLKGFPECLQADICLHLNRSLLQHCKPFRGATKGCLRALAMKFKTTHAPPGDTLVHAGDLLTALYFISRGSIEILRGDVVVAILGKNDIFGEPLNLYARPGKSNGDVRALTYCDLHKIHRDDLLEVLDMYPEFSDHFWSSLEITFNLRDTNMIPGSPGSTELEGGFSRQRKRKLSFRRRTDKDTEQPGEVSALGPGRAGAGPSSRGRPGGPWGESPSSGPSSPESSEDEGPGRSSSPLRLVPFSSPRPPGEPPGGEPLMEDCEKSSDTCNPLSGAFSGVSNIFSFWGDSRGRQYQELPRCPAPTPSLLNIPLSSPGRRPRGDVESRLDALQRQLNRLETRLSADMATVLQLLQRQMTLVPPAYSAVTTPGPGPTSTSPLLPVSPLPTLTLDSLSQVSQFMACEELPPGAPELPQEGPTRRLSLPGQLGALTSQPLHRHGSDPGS
Regarding `Cc1ccc(Nc2nc3ccccc3n3cnnc23)cc1C`, the “hERG current change (%, negative = inhibition) at 10uM” value was 15.5%.

With `Cc1ccc(NS(=O)(=O)c2ccc(C(=O)N3CCCCCC3)cc2)cc1`, the “hERG current change (%, negative = inhibition) at 10uM” value is -8.38%. In the case of `COc1ccccc1NC(=O)Nc1cccc(C(=O)O)c1` it was 17.5%. `CCOC(=S)N/C(=N\S(C)(=O)=O)c1ccccc1`: the “hERG current change (%, negative = inhibition) at 10uM” value is listed as -2.92%.

On to `COc1ccc(C(=O)C2CCN(CC(=O)Nc3ccccc3F)CC2)cc1`, for which the “hERG current change (%, negative = inhibition) at 10uM” value is reported as -17.2%. As to `CSCCC(NS(=O)(=O)c1ccc(C)cc1)C(=O)Nc1ccc(C)cn1` (stereo not drawn), the “hERG current change (%, negative = inhibition) at 10uM” value was 2.68%. Turning to `Cn1c(=O)c2c(nc(Sc3ccccc3N)n2C)n(C)c1=O`, the “hERG current change (%, negative = inhibition) at 10uM” value is 11.4%.

On to `O=C1CCN(CCc2ccccc2)CCN1[C@H](COc1ccccc1)c1ccccc1`, for which the “hERG current change (%, negative = inhibition) at 10uM” value is -75.9%. In the case of `NS(=O)(=O)c1ccc(CNC(=O)CCC2CCCCC2)cc1` it was -2.5%; in that of `COCCNC(=O)c1cccc(OC2CCN(Cc3ccc(C(C)C)cc3)CC2)c1`, -70.7%.

For the compound `Cc1ccc(C)c(N(CC(=O)NC(C)(C)C)C(=O)CCC(=O)Nc2nccs2)c1`, the “hERG current change (%, negative = inhibition) at 10uM” value came to 2.56%. In the case of `COc1ccc(/C(=N\O)c2ncc(C(F)(F)F)cc2Cl)cc1` it was -3.33%; in that of `CC(C)c1nc(N2CCN(C(=O)c3ccccc3)CC2)c(C#N)c2c1COC(C)(C)C2`, -40.8%.

Take `O=S(=O)(Nc1ccc(OC(F)F)cc1)c1ccc(-c2ccon2)s1`: the “hERG current change (%, negative = inhibition) at 10uM” value is -15.3%.

On to `CC(=O)Nc1cccc(C(=O)OCc2csc(CC(=O)Nc3ccccc3C)n2)c1`, for which the “hERG current change (%, negative = inhibition) at 10uM” value was found to be -14%.

Regarding `O=C(Cc1ccccc1)Nc1ccc(C(=O)NCc2ccccc2)cc1`, the “hERG current change (%, negative = inhibition) at 10uM” value amounted to 11.2%. The same measure for `CN(C)c1ccc(C=NCCC2(c3ccccc3)CCOC(C)(C)C2)cc1` (stereo not drawn): 15.3%; for `O=C1OCCN1C(=O)[C@H]1[C@H](c2ccc(Cl)cc2)C(c2cccc(Cl)c2)=NN1c1ccccc1`: 14%; for `CCc1nnc(NC(=O)CSc2ncc(-c3ccccc3)[nH]2)s1`: 2.52%. In the case of `COc1ccc(CC(=O)OC2CCCN(C)C2)cc1.Cl` (stereo not drawn) it was 19.3%. For the compound `N#CC(C#N)=C1C=CC=CN1/C(=C\c1ccco1)C(=O)c1ccc(-c2ccccc2)cc1`, the “hERG current change (%, negative = inhibition) at 10uM” value stood at 3.14%. In the case of `CC(=O)c1c(C)nn(CC(=O)NC2CCCN(Cc3ccc(CC(C)C)cc3)C2)c1C` (stereo not drawn), the “hERG current change (%, negative = inhibition) at 10uM” value is listed as -73.4%.

Turning to `CCOc1ccc2[nH]c(=O)c(CN(CCO)C(=O)c3ccccc3F)cc2c1`, the “hERG current change (%, negative = inhibition) at 10uM” value was -0.495%. Take `CCn1cc(C(=O)NC(=S)Nc2ccccc2Br)cn1`: the “hERG current change (%, negative = inhibition) at 10uM” value is 3.21%. Regarding `O=C(c1ccco1)N1CCN(c2ncnc3c2cnn3-c2ccccc2)CC1`, the “hERG current change (%, negative = inhibition) at 10uM” value is recorded as -64.5%.

Take `Cc1ccc(C(=O)c2ccccc2C(=O)O)c(O)c1`: the “hERG current change (%, negative = inhibition) at 10uM” value is 1.4%. In the case of `COCC(=O)N1CCC(Oc2ccc(C(=O)N3CCCCCC3)cc2)CC1`, the “hERG current change (%, negative = inhibition) at 10uM” value amounted to 12.1%. The same measure for `CC(=NCCCn1ccnc1)c1c(-c2ccccc2)[nH]n(-c2nc3ccccc3s2)c1=O`: -70.8%; for `N#Cc1nc(-c2cccs2)oc1NCC1CCCO1` (stereo not drawn): -10%.

For `Cc1cn(S(=O)(=O)c2cc(Br)ccc2Br)cn1`, the “hERG current change (%, negative = inhibition) at 10uM” value was 1.08%. The same measure for `CN(C)CCNc1oc(-c2cccc(Cl)c2)nc1C#N`: -36.2%. The same measure for `O=C(O)c1ccc(C(=O)O)c(C(=O)c2ccccc2)c1`: 1.72%; for `CCC(C)NC(=O)Cn1cc2c(n1)CCC(C)C2` (stereo not drawn): 13.8%. Regarding `Cc1ccc(S(=O)(=O)N2CCC(C(=O)OCC(=O)NCCc3ccccc3)CC2)cc1C`, the “hERG current change (%, negative = inhibition) at 10uM” value came out at -8.07%. In the case of `O=C(c1cccnc1)N1CCN(S(=O)(=O)c2ccc3ccccc3c2)CC1`, the “hERG current change (%, negative = inhibition) at 10uM” value came out at -34.9%.

As to `Clc1cncc(Cl)c1N/N=C/c1ccccc1`, the “hERG current change (%, negative = inhibition) at 10uM” value is on record as -1.37%. The same measure for `COC(=O)c1sccc1NC(=O)c1cc(OC)c(OC)c(OC)c1`: 3.09%; for `CCOc1nc2cnccc2n(CC(=O)Nc2ccccc2F)c1=O`: 26.4%; for `CCOC(=O)c1nn(-c2ccc(F)cc2)c(=O)cc1OCC(=O)N1CCN(c2ccccc2)CC1`: -15.6%. The same measure for `CC(C)=CCN1CCN(Cc2ccc3nsnc3c2)CC1CCO` (stereo not drawn): -19.4%. The same measure for `O=C(Nc1cccc(-n2cnnn2)c1)C1CCCN(Cc2cccc(C(F)(F)F)c2)C1` (stereo not drawn): -59.8%. On to `COc1ccc(OC)c2sc(N(CCN(C)C)C(=O)c3ccc4ccccc4c3)nc12.Cl`, for which the “hERG current change (%, negative = inhibition) at 10uM” value was -11.3%. The same measure for `CCS(=O)(=O)N1CCCC(C(=O)c2ccc(OC)cc2C)C1` (stereo not drawn): 28.9%; for `CC1(C)Cc2c(cnn2-c2cccc(F)c2)C(NC(=O)CSc2ccncc2)C1` (stereo not drawn): -56.5%. The same measure for `CCOC(=O)N1CCN(C(=O)C2CCC(=O)N(Cc3ccc(Cl)cc3)C2)CC1` (stereo not drawn): -40.5%. The same measure for `O=C(Nc1ccc(Cl)c(Cl)c1)N(Cc1cccnc1)Cc1ccco1`: -73.7%; for `Cn1c(SCC(=O)c2ccccc2)nnc1-c1ccncc1`: -0.277%; for `COc1ccc(Nc2nc(N)nc(CSC(=S)N3CCCCC3)n2)cc1`: 0.179%. As to `Cc1cccn2c(=O)c3cc(C(=O)N4CCN(Cc5ccccc5)CC4)sc3nc12`, the “hERG current change (%, negative = inhibition) at 10uM” value was -79.7%. The same measure for `CCOc1ccc(NC(=O)CN(C)C(=O)C2CCCC2)cc1OCC`: 27.8%; for `Cc1ccc(CN2CCN(C/C=C/c3ccc(F)cc3)CC2CCO)o1` (stereo not drawn): -54.5%. The same measure for `FC(F)(F)c1cccc(NC(=S)N2CCN(c3cccc(C(F)(F)F)c3)CC2)c1`: 16.6%. Regarding `COC(=O)c1ccc(CSc2nnc(CS(=O)Cc3ccc(Br)cc3)n2-c2ccccc2)cc1` (stereo not drawn), the “hERG current change (%, negative = inhibition) at 10uM” value was determined as -12%. Take `Nc1nc(-c2ccccc2)nc2sc3c(c12)CCCC3`: the “hERG current change (%, negative = inhibition) at 10uM” value turned out to be 11.7%.

As for `CCCN1CCN(CCCNC(=O)c2ccc3nc(N4CCC(C)CC4)sc3c2)CC1`, the “hERG current change (%, negative = inhibition) at 10uM” value is listed as -50.7%. In the case of `CCOC(=O)c1ccc(NC(=O)c2ccccc2C)cc1` it was -21.2%; in that of `COc1ccc(Cl)cc1NS(=O)(=O)c1cccc(C(=O)NCC(C)(C)N2CCOCC2)c1`, -12.6%; in that of `COc1cccc(NC(C)C(=O)N2CC(C)OC(C)C2)c1` (stereo not drawn), -1.96%. The same measure for `Cc1cc(C)cc(OCc2ccc(C(=O)NN)o2)c1`: 14.2%; for `Cc1ccc(-c2csc3nc[nH]c(=O)c23)cc1`: 6.88%; for `NC(=O)CN1C(=O)C(=O)N(Cc2ccccc2Cl)C1=O`: 8.45%.

With `CCOC(=O)c1c(NC(C)=O)sc2c(OCCN(CC)CC)c(Br)ccc12`, the “hERG current change (%, negative = inhibition) at 10uM” value was -54.8%. In the case of `O=C(NCCc1ccco1)C(=O)NCC1OCCCN1S(=O)(=O)c1cc(F)ccc1F` (stereo not drawn) it was -8.36%; in that of `O=C(Nc1ccccc1)N(Cc1ccc(Cl)cc1)CC(O)C(F)(F)F` (stereo not drawn), 8.33%; in that of `Cc1nnc(Nc2ccc(Cl)cc2)n(N)c1=O`, 8.16%. The same measure for `CCCn1c(N)c(N(CCOC)C(=O)c2ccc([N+](=O)[O-])c(C)c2)c(=O)[nH]c1=O`: 35.8%; for `COc1ccc(S(=O)(=O)Nc2c(NC3CCCCC3)c3ccccc3oc2=O)cc1`: -45.2%; for `COc1ccc(C(=O)Nc2ccccn2)cc1S(=O)(=O)N1CCOCC1`: -8.04%.

Take `CC1=C(C(=O)N2CCCC(C(=O)c3cccc(C(F)(F)F)c3)C2)OCCO1` (stereo not drawn): the “hERG current change (%, negative = inhibition) at 10uM” value is reported as 2.26%. In the case of `O=C(NCc1cccnc1)c1cc(Sc2ccc(F)cc2F)nc2ccccc12` it was -55.3%; in that of `CCN(CC)S(=O)(=O)c1cc(C(=O)Nc2ccncc2)ccc1Cl`, -66.3%; in that of `COc1ccc(CN2CCN(CCc3ccccc3)C(CCO)C2)c(O)c1` (stereo not drawn), -71.7%.

Regarding `CCN(CC)CC(=O)N1c2ccccc2Sc2ccccc21`, the “hERG current change (%, negative = inhibition) at 10uM” value is 1.42%. With `CCOC(=O)c1sc(NC(=O)CSc2nnc(Cc3ccccc3)o2)c(C(=O)OCC)c1C`, the “hERG current change (%, negative = inhibition) at 10uM” value stood at 9.46%. The same measure for `CCOC(=O)CSc1nc2cc(C(=O)N3CCC(C(N)=O)CC3)ccc2c(=O)n1C1CCCCC1`: -10.7%; for `COc1ccc(NC(=O)CC(C)CC(=O)NCc2ccc(F)cc2)c(OC)c1` (stereo not drawn): -4.08%; for `COc1ccc(/C=N/OCC(=O)N2CC3(C)CC2CC(C)(C)C3)cc1OC` (stereo not drawn): -3.72%. Consider `O=C(CN1CCN(c2ccccc2)CC1)Nc1cccc(C(F)(F)F)c1`, for which the “hERG current change (%, negative = inhibition) at 10uM” value was 2%. For `Cc1nc2sccn2c(=O)c1S(=O)(=O)NCc1ccccc1`, the “hERG current change (%, negative = inhibition) at 10uM” value turned out to be -2.53%.

With `Cc1ccc(S(=O)(=O)N2CCCCC2)cc1NC(=O)CSc1ncn[nH]1`, the “hERG current change (%, negative = inhibition) at 10uM” value is reported as 12%.

Turning to `CNC(=O)c1ccccc1NC(=O)c1cccc(S(=O)(=O)N2CCCCC2)c1`, the “hERG current change (%, negative = inhibition) at 10uM” value is recorded as -51.1%. Regarding `CC(C)c1nc2cc(Cl)ccc2n(Cc2ccccc2)c1=O`, the “hERG current change (%, negative = inhibition) at 10uM” value is on record as 24.6%.

As for `CN(C)S(=O)(=O)c1ccc(C(=O)NCC2(N3CCOCC3)CCCCC2)cc1`, the “hERG current change (%, negative = inhibition) at 10uM” value is -9.69%. In the case of `O=C1C2C3C=CC(C3)C2C(=O)N1c1ccc(-c2nc3ccccc3c(=O)o2)cc1` (stereo not drawn), the “hERG current change (%, negative = inhibition) at 10uM” value is listed as 19.6%.
